The results in this text go back to PubChem BioAssay AID1273 (Columbia University Molecular Screening Center, 2008).

Molecules are shown by their SMILES. The campaign covered roughly 130,000 compounds. About 1,200 (0.92%) were called active.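 The calls were made as follows: active = inhibition above the mean plus 3 SD, with well images judged a real hit on visual review (cut at about 60% in these data, passing the limit was not always enough); inconclusive = inhibition over the cutoff but images rejected on review; inactive = inhibition not above the cutoff.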 The entries come from a sample that favours actives as a whole.

The assay is described as follows: insulin gene promoter suppression in islet cells – imaging, TRM-6 cells (human fetal islet line), eGFP reporter, cell count, primary screen (AID 1273;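 as to normalized cell count: cells exposed to compound for 48 h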). To be noted: at 2 µM; inhibition: stronger effect = higher value; normalized cell count: measured here: cell count, toxicity.
By inhibition is commonly meant the relative decrease from the control value, in per cent. Turning to `COP(=O)(OC)C(NC(=O)c1ccc(C)cc1)C(Cl)(Cl)Cl` (stereo not given), the inhibition was 78.6% (active) and the normalized cell count was found to be 102%.
Taken in the same sequence, the figures for `O=C(OCCN1CCOCC1)C1(c2ccccc2)CCCC1` were -36.4% (inactive) and 95.2%.
Regarding `CC(=O)c1ccc(OC(NC(=O)Cc2ccccc2)C(Cl)(Cl)Cl)cc1` (stereo not given), the inhibition was -6.45% (inactive) and the normalized cell count came to 137%.
As to `CN(C)P(=S)(Nc1ccccc1)C(Cl)(Cl)Cl` (stereo not given), the inhibition is 26.7% (inactive) and the normalized cell count was determined as 29.6%.
The corresponding values for `CCOP(=O)(OCC)C(NC(=O)c1ccc(C)cc1)C(Cl)(Cl)Cl` (stereo not given) are -37.5% (inactive) and 107%.
The corresponding values for `CC(c1ccccc1)(c1ccccc1)c1ccncc1` are 27.3% (inactive) and 109%.
The corresponding values for `CCN(CC)C(=O)c1ccc(NC(=O)c2cc(-n3cnnc3)ccc2Cl)cc1` are 86.7% (active) and 44.7%.
Take `Cc1ccsc1C(=O)C1CCCN(Cc2ccc(O)cc2)C1` (stereo not given): the inhibition is 11.1% (inactive) and the normalized cell count was 139%.
The corresponding values for `Cc1ccc(-c2nn(CCC#N)cc2C(=O)O)cc1C` are -30% (inactive) and 85.1%.
For the compound `C=CCN(CC=C)C(=O)Nc1ccc(OCC)cc1`, the inhibition was 36.8% (inactive) and the normalized cell count stood at 88.5%.
